Results from PubChem BioAssay (Tox21).
Several values for one entry are separate records, joined by “and”; a condition that tells them apart may be missing. Equal entries are not always repeated. Records with an inconclusive call do not appear. Where a call stands in place of a potency, no number is given. The source holds several records for some structures; these can differ, active in one and inactive in another. Activity calls are given as the source filed them. The call rests on the fitted dose curve; in most records, active means well fitted cell-killing curve with a large enough effect in the repeat runs; inconclusive means weak or mixed curves, or effect the other way; inactive means no such curve, though single readings can be large or run the other way.

Test: qHTS assay for identifying genotoxic compounds that show differential cytotoxicity against isogenic chicken DT40 cell lines with known DNA damage response pathways - wild type cell line (AID 743012); further: nearly all actives have a fitted effect of over 60% in size
Details: DT40 wild type chicken cells viability, CellTiter-Glo, 40 h; series mostly up to 68.4 µM
Text: U.S. Tox21 Program National Center for Advancing Translational Sciences [NCATS] NIH Chemical Genomics Center [NCGC] U.S. Environmental Protection Agency [EPA] National Institutes of Environmental Health Sciences [NIEHS] National Toxicology Program [NTP] U.S. Food and Drug Administration [FDA] Tox21 Assay Overview: DNA repair pathways play a critical role in cellular homeostasis by repairing DNA damage induced by endogenous processes and xenobiotics. Isogenic chicken DT40 cell lines deficient in different DNA repair pathways can be used to identify genotoxic compounds and aid in characterizing the nature of the DNA damage induced. Two DNA repair-deficient cell lines with disrupted genes, Rad54/Ku70 or Rev3, were used to screen the Tox21 10K compound library. Possible genotoxicity was based on the presence of a significant increase in cytotoxicity in one or more of the DNA repair-deficient cell lines compared to that observed in the parental DNA repair-proficient cell line. CellTiter Glo viability assay (Promega, Madison, WI) was used to measure cell viability in these cells after compound treatment. This assay includes the data from the wild type cell line.
Tox21 Assay Protocol Summary: 300 DT40 wild type cells in 5 uL/well were dispensed into white, solid-bottom 1536-well plates using a Multidrop Combi (ThermoFisher Scientific, Waltham, MA) dispenser. After the assay plates were incubated at 37 C/5% CO2 for approximately 0.5 hour, 23 nL of compounds dissolved in DMSO, positive controls or DMSO only was transferred into the assay plate by a pintool work station (Kalypsys, San Diego, CA). The assay plates were incubated at 37 C/5% CO2 for 40 hours. After 5 uL per well of CellTiter-Glo reagent was added into each well of the assay plates, the plates were incubated for 30 min at room temperature and the luminescence intensity of the plates was measured using a ViewLux (PerkinElmer, Shelton, CT) plate reader.
Potency means the concentration at half of the fitted maximal effect.

Structure (SMILES)	Potency
C/C=C/C(=O)N(CC)c1ccccc1C	54.5 µM (active)
c1ccc2c(c1)ccc1cc3c(ccc4ccccc43)cc12	inactive
c1ccc2cc3ccccc3cc2c1	inactive
O=[Se](O)O	433 nM (active) and 5.23 µM (active)
C[C@]12CC[C@@H]3c4ccc(O)cc4CC[C@H]3[C@@H]1CC[C@H]2O	44 µM (active) and 48.6 µM (active)
CN1CCOCC1	inactive
C=CCCCCCCCCCC	inactive
C[N+](C)(C)CCO	inactive
Cc1ccc(N)c([N+](=O)[O-])c1	inactive
O=C(O)c1ccc(O)cc1	inactive
CC1(C)OC(=O)NC1=O	inactive
FC(F)(F)C(Cl)Br (stereo not given)	inactive
c1ccc2c(c1)ccc1ncccc12	inactive
CC1=CC(C)(C)Nc2ccccc21	inactive and 66.8 µM (active)
C=CC(C)(O)CCC=C(C)C (stereo not given)	inactive
CC(C)(Oc1ccc(Cl)cc1)C(=O)O	inactive
CC(=O)O[C@]1(C(C)=O)CC[C@H]2[C@@H]3C=C(C)C4=CC(=O)CC[C@]4(C)[C@H]3CC[C@@]21C	11.4 µM (active) and 13.7 µM (active)
CCC/C=C/C=O	inactive
COc1ccc2nc(N)sc2c1	inactive
Cc1ccc(C(C)(C)C)c(O)c1	54.5 µM (active)

Structure (SMILES)	Potency
CC/C(=C(/CC)c1ccc(O)cc1)c1ccc(O)cc1	26.6 µM (active) and 30.4 µM (active) and 17.2 µM (active)
CCCCCC1C(=O)CCC1CC(=O)OC (stereo not given)	inactive
C=CCNCC=C	inactive
O=C(O)CCCC(=O)O	inactive
CC1(C)NC(=O)N(c2ccc([N+](=O)[O-])c(C(F)(F)F)c2)C1=O	5.96 µM (active) and 4.86 µM (active)
C=CCOC(=O)C(=C)C	inactive
CN(Cc1cnc2nc(N)nc(N)c2n1)c1ccc(C(=O)N[C@@H](CCC(=O)O)C(=O)O)cc1	9.4 nM (active) and 1.7 nM (active)
O=Cc1ccccc1C=O	7.5 µM (active) and 2.73 µM (active)
CCC(=O)O[C@H]1[C@H](O[C@@H]2[C@@H](C)[C@H](O[C@H]3C[C@@](C)(OC)[C@@H](O)[C@H](C)O3)[C@@H](C)C(=O)O[C@H](CC)[C@@](C)(O)[C@H](O)[C@@H](C)C(=O)[C@H](C)C[C@@]2(C)O)O[C@H](C)C[C@@H]1N(C)C	40.5 µM (active)
IC(I)I	inactive
CC1(C)O[C@@H]2C[C@H]3[C@@H]4C[C@H](F)C5=CC(=O)C=C[C@]5(C)[C@@]4(F)[C@@H](O)C[C@]3(C)[C@]2(C(=O)CO)O1	inactive
COc1ccc(-c2coc3cc(O)cc(O)c3c2=O)cc1	54.5 µM (active)
CC(=O)OC(C)C	inactive
Nc1cc([N+](=O)[O-])ccc1C(=O)O	inactive
CCCCCCCCCCCCCO	inactive
O=C1OC2(c3ccccc31)c1cc(I)c(O)c(I)c1Oc1c2cc(I)c(O)c1I	inactive and 9.33 µM (active)
OC[C@@H](O)[C@@H](O[C@@H]1O[C@H](CO)[C@H](O)[C@H](O)[C@H]1O)[C@H](O)[C@@H](O)CO	inactive
CC(C)[C@@H]1CC[C@@H](C)CC1=O	inactive
CCCCCCCC/C=C\CCCCCCCC(=O)O	inactive
CC(C)=CCO	inactive
